A word on the inhibition: it is the relative decrease from the control value, in per cent.

Consider 14 compounds from PubChem BioAssay.

The source made the active and inactive calls.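 How the source made its calls, unless noted: active means fluorescence slope higher than the sample average by over 3 SD (cut at about -0.22 in these data, passing the limit was not always enough); inactive means the rest.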

Experiment [1] can be described thus: inhibitors of TNFa-induced NFkB p65 translocation, primary screen, imaging, HUVEC, MLSMR starter and 10KST1 sets (AID 438;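 active means inhibition above 20% together with a positive visual image hit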;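 further: compound added about 3h40 before a 20 min TNFalpha stimulation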;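 on inhibition: signal is the nuclear over cytoplasmic p65 intensity ratio per well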). The conditions noted are these: HUVEC TNFa-induced p65 nuclear translocation; cell count: measured here: nuclei count (cytotoxicity indicator), at 2.08 µM; inhibition: at 2 µM, stronger effect = higher value, 0% TNFa-plus-vehicle, 100% no-TNFa wells.

Experiment [2] can be described thus: inhibitors of mutant huntingtin aggregation, primary screen, imaging, exon1htt(103Q)mCFP cells, high-content imaging (AID 483;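 active means visual image review flags a hit and inhibition of aggregation exceeds 20%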;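 further: compound exposure lasted 3 days before fixation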;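 on nuclei count: percent of the per-plate median nuclei count of sample wells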). The conditions noted are these: exon1htt(103Q)mCFP cell line, aggregate imaging, at 2 µM; inhibition of aggregation: stronger effect = higher value; nuclei count: measured here: cell count, toxicity.
A short description of experiment [3]: inhibitors of E-selectin induction by TNFa, primary screen, imaging, HUVEC, immunofluorescence, MLSMR starter and 10KST1 sets (AID 487;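 active means visually confirmed hit in the image check and inhibition above 20%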;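 on inhibition: signal is fraction of cell area covered by stained E-selectin grains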;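 on nuclei count: 100% = median nuclei count of all wells on the same plate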). The conditions noted are these: HUVEC TNFalpha-induced E-selectin immunofluorescence imaging, at 2 µM; inhibition: stronger effect = higher value; nuclei count: measured here: cell number, toxicity.
In experiment [4] the target is Voltage-gated potassium channel subunit beta-2 (Rattus norvegicus) (UniProt P62483). Briefly: KvBeta enzyme negative modulators, primary screen, biochemical, NADPH fluorescence (AID 622).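 Further: slope of raw intensity against log time taken from 70 to 1610 s.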 The conditions noted are these: recombinant KvBeta, 4-cyanobenzaldehyde reduction, at 10 µM, stronger effect = higher value.
Chain of Voltage-gated potassium channel subunit beta-2 (Rattus norvegicus) (P62483 whole entry, looked up): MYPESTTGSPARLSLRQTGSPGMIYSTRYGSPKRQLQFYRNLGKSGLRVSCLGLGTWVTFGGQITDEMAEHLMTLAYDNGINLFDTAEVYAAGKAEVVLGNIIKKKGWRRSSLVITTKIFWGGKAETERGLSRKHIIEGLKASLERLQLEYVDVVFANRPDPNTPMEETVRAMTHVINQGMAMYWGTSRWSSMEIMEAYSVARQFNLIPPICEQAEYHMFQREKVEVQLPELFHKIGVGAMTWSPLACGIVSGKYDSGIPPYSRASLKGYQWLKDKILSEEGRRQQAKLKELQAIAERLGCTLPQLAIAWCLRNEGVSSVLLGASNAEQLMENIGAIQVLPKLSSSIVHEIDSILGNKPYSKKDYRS
Experiment [5] has the same target. Briefly: KvBeta positive modulators, primary screen, biochemical, NADPH fluorescence (AID 623;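 active means NADPH fluorescence slope more negative than the mean of all samples by about 3 SD, 99.7% confidence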;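 further: fluorescence intensity change per second fitted from 20 to 320 s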). The conditions noted are these: Recombinant KvBeta, NADPH fluorescence decrease slope, 10 min; at 10 µM; stronger effect = lower value.
The target in experiment [6] is Alpha-2C adrenergic receptor (Homo sapiens) (UniProt P18825). Briefly: modulators of alpha2C/GIRK thallium flux, primary screen, cell-based, HEK293 alpha2C/GIRK1/2 (AID 624;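 active means fluorescence slope after compound addition differing from the mean of all screened samples at 99.7% confidence, in either direction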;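 further: slope of fluorescence ratio to pre-addition baseline per second over 15 to 24 s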). The conditions noted are these: thallium flux BTC fluorescence, at 10 µM, actives lie on both sides.
Chain of Alpha-2C adrenergic receptor (Homo sapiens) (P18825 whole entry, looked up): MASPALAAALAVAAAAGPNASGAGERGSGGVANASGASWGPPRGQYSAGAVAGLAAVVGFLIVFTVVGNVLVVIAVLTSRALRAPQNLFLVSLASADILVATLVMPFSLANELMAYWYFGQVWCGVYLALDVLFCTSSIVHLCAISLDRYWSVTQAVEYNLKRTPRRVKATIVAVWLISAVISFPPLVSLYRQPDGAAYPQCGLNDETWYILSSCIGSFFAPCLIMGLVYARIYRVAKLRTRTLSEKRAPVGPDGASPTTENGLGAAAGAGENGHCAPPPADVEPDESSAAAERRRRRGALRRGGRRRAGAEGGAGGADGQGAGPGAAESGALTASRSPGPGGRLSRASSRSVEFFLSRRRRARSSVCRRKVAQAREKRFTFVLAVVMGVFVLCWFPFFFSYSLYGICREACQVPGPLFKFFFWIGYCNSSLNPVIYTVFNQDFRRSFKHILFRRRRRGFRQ
Experiment [7] in a line: inhibitors of Sendai virus-induced IRF3 signaling, primary screen, TLR/RLR signaling modifier project, cell-based, Sendai virus stimulus, luciferase, 10K MLSCN set (AID 602276;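 active means inhibition at or above 50% at 10 µM; inactive means inhibition below 50%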;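 further: firefly luciferase from ISG56 promoter only with Renilla not read in this screen; 0% = Sendai virus plus DMSO and 100% = medium plus DMSO without virus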). The conditions noted are these: HEK293 RL24 IRF3 luciferase reporter, at 10 µM, stronger effect = higher value. In general terms: In a reporter assay the amount or activity of a reporter protein is the signal.

Experiment [8] can be described thus: inhibitors of poly I:C-induced TLR3 signaling, primary screen, cell-based, poly I:C stimulus, luciferase, 10K MLSCN set (AID 602277;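 active means inhibition of the reporter signal at or above 50%; inactive means inhibition below 50%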). The conditions noted are these: HEK293-TLR3 RL24 IRF3 luciferase reporter, at 10 µM, stronger effect = higher value.

For the compound `COCCN1CCN(c2c(C)c(C)nc3cc(-c4cccc(OC)c4)nn23)CC1`, the cell count in experiment [1] was 367. For the same compound, the inhibition was -6.1% (inactive) in experiment [1], -52.9% (inactive) in experiment [3], 15.2% (inactive) in experiment [7] and 16.1% (inactive) in experiment [8]. In experiment [2], the inhibition of aggregation was -9.2% (inactive). In addition, the nuclei count in experiment [2] is 80.5%; in experiment [3] it was 106%. In addition, the fluorescence slope in experiment [4] was -0.567 (inactive). In addition, the NADPH fluorescence slope in experiment [5] was -3.9e-05 (inactive). Besides, in experiment [6], the slope was 0.0105 (inactive).
As to `CC1=C(C)CC2C(=O)N(c3cccc4ccccc34)C(=O)C2C1` (centres undefined), the cell count in experiment [1] amounted to 705. Also, the inhibition is -2.3% (inactive) in experiment [1], -28.7% (inactive) in experiment [3], 0.65% (inactive) in experiment [7] and 28.7% (inactive) in experiment [8]. Besides, in experiment [2], the inhibition of aggregation is 1.2% (inactive). Also, the nuclei count in experiment [2] and in experiment [3] was 106% each time. Further, the fluorescence slope in experiment [4] was -0.569 (inactive). The NADPH fluorescence slope in experiment [5] was -2.7e-05 (inactive). In experiment [6], the slope was 0.00739 (inactive).
With `CCOc1ccc(NC(=O)CSc2nc3cccnc3n2CC)cc1`, the cell count in experiment [1] was determined as 579. Further, the inhibition in experiment [1] is -15.8% (inactive); in experiment [3], -54.8% (inactive); in experiment [7] it was 12.5% (inactive); in experiment [8], 25.8% (inactive). Moreover, in experiment [2], the inhibition of aggregation is -26.9% (inactive). For the same compound, the nuclei count was 92.3% in experiment [2] and 102% in experiment [3]. The fluorescence slope in experiment [4] is -0.487 (inactive). For the same compound, in experiment [5], the NADPH fluorescence slope was -2.4e-05 (inactive). For the same compound, in experiment [6], the slope is 0.00547 (inactive).
On to `CCN(CC)c1ccc(-c2c(C#N)c(N)nc(OC)c2C#N)cc1`, for which, in experiment [1], the cell count amounted to 426. In addition, the inhibition was -3.8% (inactive) in experiment [1], -13.4% (inactive) in experiment [3], -0.552% (inactive) in experiment [7] and 18.3% (inactive) in experiment [8]. The inhibition of aggregation in experiment [2] is -21% (inactive). The nuclei count turned out to be 112% in experiment [2] and 113% in experiment [3]. Besides, in experiment [4], the fluorescence slope was -0.0839 (inactive). The NADPH fluorescence slope in experiment [5] was 5.4e-06 (inactive). In experiment [6], the slope was 0.00577 (inactive).
As for `Cn1c(=O)c2c(nc(SCCOc3ccc4ccc(=O)oc4c3)n2C)n(C)c1=O`, in experiment [1], the cell count came to 581. For the same compound, the inhibition is 3.3% (inactive) in experiment [1], -34.8% (inactive) in experiment [3], 5.44% (inactive) in experiment [7] and 23.8% (inactive) in experiment [8]. For the same compound, the inhibition of aggregation in experiment [2] was 7.2% (inactive). In addition, the results for the nuclei count in experiment [2] and in experiment [3] were 107% and 95.1%, respectively. The fluorescence slope in experiment [4] was -0.53 (inactive). For the same compound, the NADPH fluorescence slope in experiment [5] was -3.8e-05 (inactive). Besides, in experiment [6], the slope was 0.00534 (inactive).
For `CCOC(=O)N1CCN(c2c(N3CCN(c4ccccn4)CC3)c(=O)c2=O)CC1`, the cell count in experiment [1] stood at 555. Further, the inhibition in experiment [1] is 3.4% (inactive); in experiment [3], -24.6% (inactive); in experiment [7], 9.82% (inactive); in experiment [8], 16.3% (inactive). The inhibition of aggregation in experiment [2] was 25.3% (inactive). For the same compound, the results for the nuclei count in experiment [2] and in experiment [3] were 76.1% and 119%, respectively. In addition, the fluorescence slope in experiment [4] is -0.506 (inactive). Further, the NADPH fluorescence slope in experiment [5] was -5.8e-06 (inactive). Further, the slope in experiment [6] was 0.00633 (inactive).
Turning to `O=C(CSc1nnc(Cc2cccs2)n1Cc1ccco1)Nc1cccc(Cl)c1`, the cell count in experiment [1] was found to be 677. In addition, the inhibition in experiment [1] is -3.5% (inactive); in experiment [3] it was -30.1% (inactive); in experiment [7] it was 13.6% (inactive); in experiment [8], 31.6% (inactive). Moreover, in experiment [2], the inhibition of aggregation is -13.8% (inactive). Besides, the nuclei count in experiment [2] was found to be 108%; in experiment [3] it was 116%. For the same compound, in experiment [4], the fluorescence slope was -0.397 (inactive). For the same compound, the NADPH fluorescence slope in experiment [5] was 1.1e-05 (inactive). In addition, in experiment [6], the slope was 0.0045 (inactive).
`Cc1cc(C(=O)CSc2nc3ccccc3[nH]2)c(C)n1C`: in experiment [1], the cell count amounted to 659. Moreover, the inhibition was 5.3% (inactive) in experiment [1], -82.7% (inactive) in experiment [3], -46.8% (inactive) in experiment [7] and -155% (inactive) in experiment [8]. The inhibition of aggregation in experiment [2] was 7.6% (inactive). The nuclei count in experiment [2] worked out at 113%; in experiment [3], 123%. The fluorescence slope in experiment [4] was -0.59 (inactive). In experiment [5], the NADPH fluorescence slope is -5.2e-05 (inactive). Besides, the slope in experiment [6] was 0.00445 (inactive).
Take `COc1ccc(S(=O)(=O)N2CCC(C(=O)NCc3ccco3)CC2)cc1`: the cell count in experiment [1] worked out at 245. For the same compound, the inhibition is -0.2% (inactive) in experiment [1], -290% (inactive) in experiment [3], 7.79% (inactive) in experiment [7] and 9.56% (inactive) in experiment [8]. Besides, the inhibition of aggregation in experiment [2] was 1.8% (inactive). In addition, the nuclei count was 99.6% in experiment [2] and 114% in experiment [3]. Moreover, the fluorescence slope in experiment [4] was -0.418 (inactive). Further, the NADPH fluorescence slope in experiment [5] was -2.7e-05 (inactive). Also, the slope in experiment [6] was 0.00415 (inactive).
In the case of `COc1cccc(NC(=O)C2CCCN2C(=O)Nc2cccc(F)c2)c1` (centres undefined), the cell count in experiment [1] worked out at 584. For the same compound, the inhibition is -15.1% (inactive) in experiment [1], -62.2% (inactive) in experiment [3], 9.51% (inactive) in experiment [7] and 8.88% (inactive) in experiment [8]. The inhibition of aggregation in experiment [2] is -3.6% (inactive). For the same compound, the nuclei count is 86.9% in experiment [2] and 111% in experiment [3]. Also, in experiment [4], the fluorescence slope was -0.512 (inactive). Moreover, in experiment [5], the NADPH fluorescence slope is -5.6e-05 (inactive). Moreover, the slope in experiment [6] is 0.00468 (inactive).
For `O=S(=O)(c1ccccc1)c1nc(-c2cccs2)oc1NCC1CCCO1` (centres undefined), the cell count in experiment [1] worked out at 566. The inhibition was -1.8% (inactive) in experiment [1], -17.9% (inactive) in experiment [3], -17.6% (inactive) in experiment [7] and -20.5% (inactive) in experiment [8]. In experiment [2], the inhibition of aggregation was 11.4% (inactive). Besides, the nuclei count in experiment [2] was 108%; in experiment [3], 104%. In experiment [4], the fluorescence slope was -0.538 (inactive). Further, the NADPH fluorescence slope in experiment [5] is 5.1e-06 (inactive). Further, the slope in experiment [6] was 0.00406 (inactive).
As for `CN(C)c1nc(N)nc(-c2nc3ccccc3s2)n1`, the cell count in experiment [1] was found to be 824. Further, the inhibition was -2.1% (inactive) in experiment [1], -96.9% (inactive) in experiment [3], -26% (inactive) in experiment [7] and -41.6% (inactive) in experiment [8]. Further, the inhibition of aggregation in experiment [2] is -13.6% (inactive). The nuclei count in experiment [2] was found to be 97.7%; in experiment [3], 122%. For the same compound, the fluorescence slope in experiment [4] is -0.489 (inactive). The NADPH fluorescence slope in experiment [5] is -2.4e-05 (inactive). Besides, the slope in experiment [6] was 0.00639 (inactive).
With `COC(=O)c1sc(N2C(=O)C(O)=C(C(=O)c3ccc(C)o3)C2c2ccc(F)cc2)nc1C` (centres undefined), the cell count in experiment [1] came out at 325. Also, the inhibition in experiment [1] was 3% (inactive); in experiment [3] it was 35.1% (inactive); in experiment [7], 18.3% (inactive); in experiment [8], 4.43% (inactive). Besides, the inhibition of aggregation in experiment [2] was 10.4% (inactive). For the same compound, the values for the nuclei count in experiment [2] and in experiment [3] were 96.6% and 109%, respectively. Moreover, the fluorescence slope in experiment [4] was -0.419 (inactive). Moreover, the NADPH fluorescence slope in experiment [5] was -5.6e-05 (inactive). In addition, the slope in experiment [6] is 0.0054 (inactive).
As for `CCOC(=O)c1cc2sc(C)cc2n1CC(=O)NCc1ccc(F)cc1`, the cell count in experiment [1] was found to be 560. In addition, the inhibition in experiment [1] is -19.6% (inactive); in experiment [3], -35.8% (inactive); in experiment [7] it was 6.92% (inactive); in experiment [8], 16.7% (inactive). The inhibition of aggregation in experiment [2] is -31% (inactive). Further, the nuclei count was determined as 98.7% in experiment [2] and 124% in experiment [3]. Also, in experiment [4], the fluorescence slope was -0.382 (inactive). The NADPH fluorescence slope in experiment [5] is -4.5e-05 (inactive). Further, in experiment [6], the slope was 0.00466 (inactive).
